# Laboratory results reported in PubChem BioAssay (NCATS).
# Values joined by “and” are separate entries in the source; they are usually repeats but may differ in a detail not shown here. Equal values may be shown once. Results filed as inconclusive are left out. For part of these data: Potency and affinity values are given separately. Active and inactive are the calls of the source.
# Columns and labels:
# [1] = Ebola virus entry assay, green fluorescence channel
# [2] = Ebola virus entry assay, green channel fluorescence
# [3] = qHTS profiling of the MIPE4 collection as inhibitors of Plasmodium falciparum (3D7) proliferation (AID 743344);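 further: scaled between DMSO vehicle wells and 0.29 µM artemisinin as full inhibition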; details: P. falciparum 3D7 in erythrocytes, SYBR Green DNA fluorescence, 72 h; at 28.5 µM (top of the series) unless noted
# Outline: (§1)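 Parasite DNA was quantified by SYBR Green I fluorescence (ex 485, em 535 nm) after overnight lysis in saponin/Triton buffer at room temperature. Cultures at 0.3% parasitemia and 2.5% hematocrit were first exposed to compound for 72 h at 37 C; signals were normalised to artemisinin (0.29 uM) and vehicle wells.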
# [4] = qHTS profiling of the MIPE4 collection as inhibitors of Plasmodium falciparum (DD2) proliferation (Rep 2) (AID 743346); details: P. falciparum Dd2 in erythrocytes, SYBR Green DNA, 72 h; at 28.5 µM (top of the series) unless noted
# Outline: as §1
# [5] = qHTS profiling of the MIPE4 collection as inhibitors of Plasmodium falciparum (HB3) proliferation (AID 743347);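 further: plate controls were DMSO vehicle wells for no effect and artemisinin wells for full effect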; details: P. falciparum HB3 in erythrocytes, SYBR Green DNA, 72 h; at 28.5 µM (top of the series) unless noted
# Outline: as §1
# [6] = qHTS Assay for Identifying Gametocytocidal Compounds (AID 743244; active means well fitted curve in the direction sought with a large enough effect; an effect the other way counts as inactive or inconclusive; further: potency means the concentration at half of the fitted maximal effect;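 on max response: on the % scale 0 is the no-effect control and ±100 the full control effect; actives lower the fluorescent signal which means gametocytes are killed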); details: P. falciparum 3D7 stage III-V gametocytes, alamarBlue, 72 h; max response: stronger effect = lower value
# Outline: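 Viability read-out was resazurin reduction (alamarBlue, 24 h) measured at Ex 525/Em 598 nm. Beforehand, late-stage (III-V) 3D7 P. falciparum gametocytes at 20,000 cells/well were incubated with compound 72 h at 37C under 5% CO2.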
# [7] = qHTS assay for cell viability of HEK293 cells (AID 743288; active means well fitted curve in the direction sought with a large enough effect; an effect the other way counts as inactive or inconclusive; further: on the % scale 0 is the no-effect control and ±100 the full control effect; nearly all actives have a fitted effect of over 50% in size); details: ATP luminescence (CellTiter-Glo), 18 h, stronger effect = lower value
# Outline: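 After 18 h compound exposure at 37 C, parental HEK293 cells (2,000/well) are lysed with CellTiter-Glo and luminescence is read following 30 min at room temperature.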
# [8] = qHTS assay for cell viability of the p53RE-bla HCT-116 cell line (AID 743292; active means well fitted curve in the direction sought with a large enough effect; an effect the other way counts as inactive or inconclusive; further: on the % scale 0 is the no-effect control and ±100 the full control effect; nearly all actives have a fitted effect of over 55% in size); details: p53RE-bla HCT-116 viability, ATP luminescence, 16 h; series mostly up to 95 µM
# Outline: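 CellSensor p53RE-bla HCT-116 cells (4,000/well) pre-incubated 5 h at 37 C, then exposed to compounds in DMSO for 16 h at 37 C. Viability read as ATP content by CellTiter-Glo luminescence after 30 min at room temperature.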
# [9] = Ebola virus entry assay, blue channel fluorescence
# [10] = Ebola virus entry assay, green fluorescence channel; remark: listed apart in the source
# [11] = Ebola virus entry assay, ratio channel readout
# [12] = qHTS profiling of the MIPE4 collection as inhibitors of Plasmodium falciparum (DD2) proliferation (AID 743345); details: P. falciparum Dd2 in erythrocytes, SYBR Green DNA, 72 h; at 28.5 µM (top of the series) unless noted
# Outline: as §1
# [13] = molecular target: T1, Hexokinase-4 (Homo sapiens) + Glucokinase regulatory protein (Homo sapiens) (UniProt P35557+Q14397); test: qHTS assay for inhibitors of recombinant human GCK-GKRP interaction: Diaphorase-coupled assay (AID 743205; active means well fitted curve in the direction sought with a large enough effect; an effect the other way counts as inactive or inconclusive); details: G6PDH/diaphorase resorufin fluorescence; series mostly up to 57.5 µM
# Outline: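 GST-GCK (10 nM) with FLAG-GKRP (10 nM), 5 mM glucose and 0.4 mM ATP in pH 7.6 Hepes; compounds preincubated 20 min with substrate. G6PDH/diaphorase coupling converts resazurin to resorufin, read kinetically (ex 525/em 590 nm) for 30 min.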
# [14] = molecular target: T1, Hexokinase-4 (Homo sapiens) + Glucokinase regulatory protein (Homo sapiens); test: qHTS assay for inhibitors of recombinant human GCK-GKRP interaction: ADP-Glo assay (AID 743206; active means well fitted curve in the direction sought with a large enough effect; an effect the other way counts as inactive or inconclusive;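 further: plate controls were DMSO plus enzyme for no effect and no enzyme for full effect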); details: ADP-Glo luminescence, 60 min, 0% = vehicle-only wells with enzyme present; series mostly up to 76.9 µM
# Outline: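 Pin-transferred compounds meet a 15 nM GST-GCK/15 nM FLAG-GKRP/2 uM S6P mix (dispense concentrations). ATP is then added to 0.4 mM final with 5 mM glucose, and the reaction runs 60 min at room temperature. ADP is quantified luminescently.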
# [15] = molecular target: T1, Hexokinase-4 (Homo sapiens) + Glucokinase regulatory protein (Homo sapiens); test: qHTS assay for inhibitors of recombinant human GCK-GKRP interaction: HTRF assay (AID 743207; active means well fitted curve in the direction sought with a large enough effect; an effect the other way counts as inactive or inconclusive;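 further: 0% = DMSO with GCK present and -100% = DMSO wells lacking GCK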); details: recombinant GCK-GKRP HTRF binding, 60 min; series mostly up to 57.5 µM
# Outline: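 GST-GCK and FLAG-GKRP (5 nM each) were combined with 2 uM S6P in pH 7.1 Hepes/MgCl2/KCl/DTT buffer, then compound and anti-FLAG XL665/anti-GST K antibodies were added. After 60 min at room temperature, HTRF 665/615 nm emission was read.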
# Wherever efficacy is given: 0% is about no effect.
# T1 sequence (P35557 whole entry, looked up): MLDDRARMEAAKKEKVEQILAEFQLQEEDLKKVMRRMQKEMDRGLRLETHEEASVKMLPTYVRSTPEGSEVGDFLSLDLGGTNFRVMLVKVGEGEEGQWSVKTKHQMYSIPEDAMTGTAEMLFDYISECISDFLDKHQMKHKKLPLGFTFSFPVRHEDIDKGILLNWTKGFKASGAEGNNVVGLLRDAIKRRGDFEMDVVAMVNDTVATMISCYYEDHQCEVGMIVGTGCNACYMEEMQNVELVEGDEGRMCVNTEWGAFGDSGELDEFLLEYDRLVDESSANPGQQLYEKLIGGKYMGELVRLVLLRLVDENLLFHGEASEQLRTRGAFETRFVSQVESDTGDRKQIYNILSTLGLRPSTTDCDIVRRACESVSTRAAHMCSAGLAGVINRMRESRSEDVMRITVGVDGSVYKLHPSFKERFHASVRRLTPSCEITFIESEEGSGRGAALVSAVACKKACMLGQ
# T1 sequence (Q14397 whole entry, looked up): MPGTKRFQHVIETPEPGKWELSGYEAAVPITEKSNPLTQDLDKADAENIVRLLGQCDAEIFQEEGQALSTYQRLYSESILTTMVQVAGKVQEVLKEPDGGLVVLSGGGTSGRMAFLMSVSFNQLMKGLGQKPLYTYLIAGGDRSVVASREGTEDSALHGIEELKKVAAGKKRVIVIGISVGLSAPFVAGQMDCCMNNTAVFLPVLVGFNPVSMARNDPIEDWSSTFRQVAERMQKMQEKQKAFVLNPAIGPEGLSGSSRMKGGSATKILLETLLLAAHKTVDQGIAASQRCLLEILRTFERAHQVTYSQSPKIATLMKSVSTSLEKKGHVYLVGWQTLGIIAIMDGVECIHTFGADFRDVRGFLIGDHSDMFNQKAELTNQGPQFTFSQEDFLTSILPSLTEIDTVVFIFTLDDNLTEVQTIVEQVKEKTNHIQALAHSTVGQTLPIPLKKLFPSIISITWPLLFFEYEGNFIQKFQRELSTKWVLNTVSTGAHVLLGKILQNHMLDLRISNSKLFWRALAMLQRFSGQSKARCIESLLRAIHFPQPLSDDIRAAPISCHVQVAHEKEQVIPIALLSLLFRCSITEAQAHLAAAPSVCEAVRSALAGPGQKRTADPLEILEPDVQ
compound,measurement,setting,value
COc1ccc(C2CNC(=O)C2)cc1OC1CCCC1 (stereo not given),efficacy,[1],-23.7% (inactive)
same,outcome,[2],inactive
CCCCCCCCCCCCCCCC(=O)NCCO,efficacy,[1],20.8% (inactive)
same,outcome,[2],inactive
CCCOC(=O)c1ccccc1,efficacy,[1],17.4% (inactive)
same,outcome,[2],inactive
Cn1c(=O)c2[nH]cnc2n(C)c1=O,"parasite growth, % of DMSO control",[3],85.4%
same,"parasite growth, % of control (lower = inhibition)",[4],114%
same,"growth, % of control",[5],96.9%
same,efficacy,[1],-18.7% (inactive)
same,outcome,[2],inactive
CCCc1ccc(OCC(=O)N2CCN(C(=O)COc3ccc(CCC)cc3OC)CC2)c(OC)c1,efficacy,[1],12.4% (inactive)
same,outcome,[2],inactive
CCCCCCC(=O)CCCCCC/C=C/C[C@@H](O)[C@H](O)[C@@](N)(CO)C(=O)O,max response,[6],-3.38% (inactive) and -2.5% (inactive)
same,efficacy,[1],-11.6% (inactive)
same,outcome,[2],inactive
[N-]=[N+]=CC(=O)OC[C@H](N)C(=O)O,max response,[6],-0.674% (inactive)
same,max response,[7],0.519% (inactive)
same,Potency,[8],inactive
same,efficacy,[1],10.3% (inactive)
same,outcome,[2],inactive
O=C(O)c1ccccc1S,efficacy,[1],16.8% (inactive)
same,outcome,[2],inactive
O=[N+]([O-])O[C@H]1CO[C@H]2[C@@H]1OC[C@H]2O[N+](=O)[O-],max response,[6],30.8% (inactive)
same,efficacy,[1],-25.2% (inactive)
same,outcome,[2],inactive
CO[C@H]1C=CO[C@@]2(C)Oc3c(C)c(O)c4c(O)c(c(/C=N/N5CCN(C6CCCC6)CC5)c(O)c4c3C2=O)NC(=O)/C(C)=C\C=C[C@H](C)[C@H](O)[C@@H](C)[C@@H](O)[C@@H](C)[C@H](OC(C)=O)[C@@H]1C,outcome,[9],inactive
same,outcome,[10],inactive
same,outcome,[11],inactive
CCOc1ccc2nc3cc(N)ccc3c(N)c2c1,efficacy,[1],18.4% (inactive)
same,outcome,[2],inactive
O=C1c2ccccc2C(=O)c2ccccc21,max response,[6],-6.63% (inactive)
same,max response,[7],-16.3% (inactive)
same,Potency,[8],inactive
same,efficacy,[1],11.2% (inactive)
same,outcome,[2],inactive
CC(=O)CC(c1ccccc1)c1c(O)c2ccccc2oc1=O (stereo not given),max response,[6],17.5% (inactive) and 36.1% (inactive)
same,"parasite growth, % of DMSO control",[3],71.1%
same,"parasite growth remaining, % of DMSO control (lower = more inhibition)",[12],93.4%
same,"parasite growth, % of control (lower = inhibition)",[4],69.5%
same,"growth, % of control",[5],84.4%
same,efficacy,[1],-35.3% (inactive)
same,outcome,[2],inactive
COC1CC(=C(c2cccs2)c2cccs2)C[N+](C)(C)C1 (stereo not given),Potency,[6],8.91 µM (active)
same,efficacy,[1],18.8% (inactive)
same,outcome,[2],inactive
C[C@]12CC[C@@H]3c4ccc(OC(=O)N(CCCl)CCCl)cc4CC[C@H]3[C@@H]1CC[C@@H]2O,max response,[6],-1.39% (inactive)
same,efficacy,[1],-12.5% (inactive)
same,outcome,[2],inactive
COC(=O)C(Cl)C(=O)OC,max response,[6],-5.17% (inactive)
same,efficacy,[1],18.5% (inactive)
same,outcome,[2],inactive
CC(C)OC(=O)OCOP(=O)(CO[C@H](C)Cn1cnc2c(N)ncnc21)OCOC(=O)OC(C)C,"parasite growth, % of DMSO control",[3],292%
same,"parasite growth remaining, % of DMSO control (lower = more inhibition)",[12],79.8%
same,"parasite growth, % of control (lower = inhibition)",[4],74.1%
same,"growth, % of control",[5],345%
same,efficacy,[1],-18.7% (inactive)
same,outcome,[2],inactive
O=C(CCCl)NCCc1ccccc1,efficacy,[1],-10.7% (inactive)
same,outcome,[2],inactive
O=C(O)/C=C\C(=O)O,max response,[6],2.8% (inactive)
same,efficacy,[1],12.7% (inactive)
same,outcome,[2],inactive
CCCCCCCCCCCCCCCC(=O)OC(C)C,efficacy,[1],10.3% (inactive)
same,outcome,[2],inactive
O=c1[nH]oc2c1CCNC2,outcome,[13],inactive
same,outcome,[14],inactive
same,outcome,[15],inactive
same,max response,[6],1.24% (inactive) and 27.1% (inactive)
same,efficacy,[1],22.4% (inactive)
same,outcome,[2],inactive
CCN(CC)CC#CCOC(=O)C(O)(c1ccccc1)C1CCCCC1 (stereo not given),outcome,[9],inactive
same,outcome,[10],inactive
same,outcome,[11],inactive
Nc1ccc(C(=O)OCC(O)CO)cc1 (stereo not given),efficacy,[1],18.5% (inactive)
same,outcome,[2],inactive
CNC[C@H](O)c1cccc(O)c1,efficacy,[1],-23.9% (inactive)
same,outcome,[2],inactive
NC[C@H]1O[C@H](O[C@H]2[C@H](O[C@@H]3O[C@H](CO)[C@@H](O)[C@H]3O)C(O)[C@H](N)C[C@@H]2N)[C@H](N)[C@@H](O)[C@@H]1O (stereo not given in full),efficacy,[1],-16% (inactive)
same,outcome,[2],inactive
OC1(c2ccc(Cl)cc2)CCNCC1,efficacy,[1],19.8% (inactive)
same,outcome,[2],inactive
C=C(C)[C@H]1CN[C@H](C(=O)O)[C@H]1CC(=O)O,outcome,[13],inactive
same,outcome,[14],inactive
same,outcome,[15],inactive
same,max response,[6],5.55% (inactive) and 38.6% (inactive)
same,efficacy,[1],-11.7% (inactive)
same,outcome,[2],inactive
NCCc1ccn[nH]1,efficacy,[1],19.8% (inactive)
same,outcome,[2],inactive
CCN(CC)CCNC(=O)c1cc(S(C)(=O)=O)ccc1OC,efficacy,[1],-10.9% (inactive)
same,outcome,[2],inactive
O=C(NCN1CCOCC1)c1cnccn1,efficacy,[1],22.2% (inactive)
same,outcome,[2],inactive
CN1C(=O)CCS(=O)(=O)C1c1ccc(Cl)cc1 (stereo not given),outcome,[13],inactive
same,outcome,[14],inactive
same,outcome,[15],inactive
same,"parasite growth, % of DMSO control",[3],98.6%
same,"parasite growth remaining, % of DMSO control (lower = more inhibition)",[12],91.5%
same,"parasite growth, % of control (lower = inhibition)",[4],126%
same,"growth, % of control",[5],109%
same,efficacy,[1],19.9% (inactive)
same,outcome,[2],inactive
CN1C(C)(C)CCCC1(C)C,efficacy,[1],14.2% (inactive)
same,outcome,[2],inactive
